According to PubChem BioAssay (NCI):
Values joined by “and” are separate entries in the source; they are usually repeats but may differ in a detail not shown here. Identical values can stand only once. The panel holds about 83,000 compounds, 20% with a hit somewhere; the sample as a whole holds those more often.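 A percent growth of 40 corresponds to 60% growth inhibition; 0 means no net growth; -100 means all cells died. Active threshold: below 10.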 Active and inactive are the calls of the source.

How the values were obtained:
Assay in all cases: NCI-60 one-dose screen, 48 h (100 = growth as untreated, 0 = no growth, -100 = all killed)
Conditions in all cases: 10 µM
SR leukemia = test system: SR leukemia
RPMI-8226 leukemia = test system: RPMI-8226 leukemia
OVCAR-8 ovarian = test system: OVCAR-8 ovarian
OVCAR-5 ovarian = test system: OVCAR-5 ovarian
OVCAR-4 ovarian = test system: OVCAR-4 ovarian
SK-OV-3 ovarian = test system: SK-OV-3 ovarian
IGROV1 ovarian = test system: IGROV1 ovarian
HS 578T breast = test system: HS 578T breast
NCI/ADR-RES ovarian = test system: NCI/ADR-RES ovarian
T-47D breast = test system: T-47D breast
BT-549 breast = test system: BT-549 breast
MDA-MB-435 melanoma = test system: MDA-MB-435 melanoma
SW-620 colon = test system: SW-620 colon
MCF7 breast = test system: MCF7 breast
HCT-116 colon = test system: HCT-116 colon
HCC-2998 colon = test system: HCC-2998 colon
KM12 colon = test system: KM12 colon
MDA-MB-468 breast = test system: MDA-MB-468 breast
OVCAR-3 ovarian = test system: OVCAR-3 ovarian

Measured: growth

COc1cc(/C=N/NC(=O)c2ccc3nc(-c4ccc(Cl)cc4)[nH]c3c2)cc(OC)c1OC
active: SR leukemia -6.5% | RPMI-8226 leukemia -23.9% | OVCAR-8 ovarian -62.7% | OVCAR-4 ovarian -51.6% | SK-OV-3 ovarian -25% | IGROV1 ovarian 7.62% | HS 578T breast -52.1% | T-47D breast -58.6% | BT-549 breast -81.5% | MDA-MB-435 melanoma -67.3% | SW-620 colon -22.1% | MCF7 breast -72.8% | HCT-116 colon -67.5% | HCC-2998 colon -39.7% | KM12 colon -33%
inactive: OVCAR-5 ovarian 62.6% | NCI/ADR-RES ovarian 75.7%
107% (inactive) and -89.3% (active): MDA-MB-468 breast

O=C(Cc1ccc2c(c1)CN(C1CCC(=O)NC1=O)C2=O)NCCc1ccccc1 (configuration not stated)
active: OVCAR-8 ovarian 4.26% | IGROV1 ovarian 2.99% | HS 578T breast -5.24% | T-47D breast 1.71% | HCC-2998 colon -11.4% | KM12 colon 6.24% | MDA-MB-468 breast -46.1%
inactive: SR leukemia 53.5% | RPMI-8226 leukemia 45.6% | OVCAR-5 ovarian 37.6% | OVCAR-4 ovarian 10.6% | SK-OV-3 ovarian 28% | OVCAR-3 ovarian 20.1% | NCI/ADR-RES ovarian 28.4% | MDA-MB-435 melanoma 35% | SW-620 colon 10.6% | MCF7 breast 18.9% | HCT-116 colon 70.8%

CN(CCO)c1oc(-c2ccccc2)nc1[P+](c1ccccc1)(c1ccccc1)c1ccccc1
active: SR leukemia 5.21% | RPMI-8226 leukemia 7.8% | SK-OV-3 ovarian -13.5% | IGROV1 ovarian 6.36% | OVCAR-3 ovarian -0.969% | HS 578T breast -11.4% | T-47D breast 0.664% | BT-549 breast -22.5% | MCF7 breast 0.978% | HCT-116 colon 6.5% | KM12 colon -39.4% | MDA-MB-468 breast -55.9%
inactive: OVCAR-8 ovarian 12.3% | OVCAR-5 ovarian 16.2% | OVCAR-4 ovarian 15.1% | NCI/ADR-RES ovarian 96.6% | SW-620 colon 11.5% | HCC-2998 colon 10.8%

CCCCSc1nc(Nc2ccc(/C(C)=N/NC(N)=S)cc2)c(C#N)c(-c2ccccc2)n1
active: OVCAR-4 ovarian 5.32% | MDA-MB-468 breast -28.4%
inactive: SR leukemia 61.6% | RPMI-8226 leukemia 47.3% | OVCAR-8 ovarian 15.1% | OVCAR-5 ovarian 60.4% | SK-OV-3 ovarian 108% | IGROV1 ovarian 57.6% | OVCAR-3 ovarian 13.4% | HS 578T breast 43.6% | NCI/ADR-RES ovarian 25.3% | T-47D breast 45.9% | MDA-MB-435 melanoma 65.4% | SW-620 colon 56.8% | MCF7 breast 30.7% | HCT-116 colon 24.6% | HCC-2998 colon 53.1% | KM12 colon 72.4%

O=c1[nH]c2ccccc2cc1CSc1ccc(Nc2nccc(-c3ccc(C(F)(F)F)cc3)n2)cc1
active: OVCAR-8 ovarian -25.9% | OVCAR-4 ovarian -60.3% | HS 578T breast -8.2% | HCT-116 colon 6.96% | MDA-MB-468 breast -17.5%
inactive: SR leukemia 64.7% | RPMI-8226 leukemia 69.5% | OVCAR-5 ovarian 36% | SK-OV-3 ovarian 79.5% | IGROV1 ovarian 35.7% | NCI/ADR-RES ovarian 11.9% | T-47D breast 18.8% | BT-549 breast 31.7% | MDA-MB-435 melanoma 63.3% | SW-620 colon 31% | MCF7 breast 25.3% | HCC-2998 colon 48.1% | KM12 colon 46.8%

COc1ccc(/C=C/C(=O)c2ccc(N3CCN(C)CC3)cc2)c(C(F)(F)F)c1
active: SR leukemia 7.12% | RPMI-8226 leukemia 0.333% | MDA-MB-435 melanoma -54.9% | SW-620 colon -80% | MCF7 breast -54.1% | HCC-2998 colon -49.4% | KM12 colon 8.95% | MDA-MB-468 breast -10.7%
inactive: OVCAR-8 ovarian 49.6% | OVCAR-5 ovarian 86.4% | OVCAR-4 ovarian 43.9% | SK-OV-3 ovarian 63.7% | IGROV1 ovarian 55% | OVCAR-3 ovarian 46.9% | HS 578T breast 18.8% | NCI/ADR-RES ovarian 59.3% | T-47D breast 39.7% | HCT-116 colon 11.4%

COc1cc2c(c(OC)c1OC)C(=O)CC(c1cccc(NC(=O)c3cccc(N)c3)c1)O2 (configuration not stated)
inactive: SR leukemia 47.7% | RPMI-8226 leukemia 57.4% | OVCAR-8 ovarian 55% | OVCAR-5 ovarian 123% | OVCAR-4 ovarian 64.1% | SK-OV-3 ovarian 107% | IGROV1 ovarian 86.7% | HS 578T breast 90.3% | NCI/ADR-RES ovarian 68.2% | T-47D breast 35.5% | BT-549 breast 63.8% | MDA-MB-435 melanoma 77.4% | SW-620 colon 94.1% | MCF7 breast 57.8% | HCT-116 colon 65.4% | HCC-2998 colon 114% | KM12 colon 72.2% | MDA-MB-468 breast 65.6%

CCCn1c(=O)c2[nH]c(-c3ccc(OCc4nc5ccc(C#N)cc5[nH]4)cc3)nc2n(CCC)c1=O
inactive: SR leukemia 59.5% | RPMI-8226 leukemia 68.9% | OVCAR-8 ovarian 66.3% | OVCAR-5 ovarian 113% | OVCAR-4 ovarian 78.9% | SK-OV-3 ovarian 85.5% | IGROV1 ovarian 62.2% | OVCAR-3 ovarian 68% | HS 578T breast 40% | NCI/ADR-RES ovarian 97.1% | T-47D breast 35.7% | BT-549 breast 92.6% | SW-620 colon 80.5% | HCT-116 colon 58.2% | HCC-2998 colon 95.3% | KM12 colon 75.5% | MDA-MB-468 breast 65.9%
active: MCF7 breast -48.9%

Brc1ccc(N/N=C/c2c[nH]c3ccccc23)nc1
active: SR leukemia 2.45% | RPMI-8226 leukemia 2.19% | IGROV1 ovarian 1.99% | NCI/ADR-RES ovarian 5.81% | BT-549 breast -2.29% | MCF7 breast 9.88% | HCT-116 colon 6.45% | HCC-2998 colon -1.13% | KM12 colon 0.217% | MDA-MB-468 breast -35.5%
inactive: OVCAR-8 ovarian 44.3% | OVCAR-5 ovarian 45.4% | OVCAR-4 ovarian 41.5% | SK-OV-3 ovarian 71% | HS 578T breast 51.7% | T-47D breast 25.7% | MDA-MB-435 melanoma 30.4% | SW-620 colon 20.8%
